Reference: PubChem BioAssay AID2507 (National Center for Advancing Translational Sciences (NCATS), 2010)
Records with an inconclusive call do not appear. The source made the active and inactive calls. Calls follow the shape of the dose curve; as a rule, active = well fitted inhibition curve with a large enough effect; inconclusive = small, poorly fitted or top-dose-only effect, or effect the other way; inactive = flat fitted curve, though single readings scatter.

Assay: Secondary Assay for General miRNAs Modulators and/or Inhibitors/Activators of miR-21: miR-30 Firefly Luciferase Assay
Conditions: HeLa miR-30 FLuc reporter, luminescence, 48 h; series mostly up to 38.3 µM; activity change, negative = inhibition: at the top concentration
Source text: MLSCN Grant: 1 R21 NS059478-01 Assay Provider: Qihong Huang, The Wistar Institute NCGC Assay Overview: MicroRNAs (miRNAs) are endogenously encoded small (~20-25 nucleotides), nonprotein-coding RNAs that are involved in post-transcriptional repression of target messenger RNAs (mRNAs) (Le and Hannon, 2004). Estimated to be involved in the regulation of 30% of all protein-coding mRNAs (Filipowicz et al., 2008), miRNAs play a significant role in many biological processes including cellular differentiation and tissue development (Ghildiyal and Zamore, 2009). […] Compounds active in the miR-21 FLuc assay were clustered using Leadscope and active chemical series were prioritized based on chemical properties, potential for medicinal chemistry optimization, and SAR. Within each chemical series, representative compounds were re-acquired to test for activity in a secondary assay based on the quality of their CRC, efficacy, and potency. The secondary assay to determine if compounds active in the miR-21 FLuc assay were potentially specific for miR-21 and were not general modulators of the miRNA pathway was another cell-based FLuc reporter gene assay, this time targeting miR-30. Compounds found active in both the miR-21 FLuc and miR-30 FLuc assays are not considered miR-21 specific compounds, and may be general miRNA modulators.
NCGC Assay Protocol Summary: Reagents: HeLa cells stably expressing firefly luciferase (FLuc) under the control of a CMV promoter (upstream) and a miR-30 binding sequence directly downstream of the gene. These cells also stably express miR-30. Control compounds used were compound C3 (provided by collaborator), N6-phenyladenosine (MP Biomedicals, 0215379625), and DMSO. Assay Summary: 6uL of HeLa miR-30-FLuc cells in assay buffer (DMEM, Invitrogen #21063-029; 10% FBS, HyClone #SH30071.03) were dispensed at 1000cells/well (1.7 x 10^5 cells/mL) into Greiner solid-white TC-treated 1536-well plates using a Multidrop Combi (Thermo Fisher Scientific). Plates were incubated for one hour at 37 degree Celsius, 95% humidity, 5% CO2. These assay plates were then treated with 23nL of compound or DMSO using a Kalypsys pin tool, which allows for delivery of a 24-point titration of each compound to the assay plate, with a final compound concentration ranging from approximately 40uM to 5pM. Assay plates were then incubated for 48 hours. After incubation, plates were allowed to come to RT for one hour prior to delivery of 3uL of 3X luciferase detection reagent. After a 15 minute incubation to allow for cell lysis, luciferase activity was measured using a ViewLux CCD imager (PerkinElmer), with an average exposure time of 2-12 seconds. Keywords: NIH Roadmap, MLPCN, MLSMR, qHTS, miR-21, miR-30, microRNA, firefly luciferase, FLuc.

Row | SMILES | Potency | activity change, negative = inhibition
1 | CCc1nonc1NC(=O)c1oc2cc(C)c(C)cc2c1C | 3.18 µM (active) | –
2 | COc1ccccc1NC(=O)CSc1nnc(-c2ccccn2)o1 | 5.04 µM (active) | –
3 | CS(=O)(=O)n1nc(-c2ccc(Cl)cc2)nc1SCc1ccccc1 | 10 µM (active) | –
4 | COc1ccc(NCc2cccn2-c2nnc(N3CCC(C)CC3)s2)c(OC)c1 | 1.79 µM (active) | –
5 | c1ccc(CSc2nnc3ccc(-c4cccs4)nn23)nc1 | 11.3 µM (active) | –
6 | O=S(=O)(c1ccc(F)cc1)n1ccc(-c2cnc(-c3ccccc3)s2)n1 | 6.34 µM (active) | –
7 | COc1ccc(C(=O)Nc2nnc(C(C)C)s2)cc1OC | 7.98 µM (active) | –
8 | CC(C)COc1ccc(C(=O)Nc2cc(-c3ccccc3)no2)cc1 | 2.25 µM (active) | –
9 | Cc1ccc(SCC(=O)Nc2ccc3oc(-c4ccc(F)cc4)nc3c2)cc1 | 11.3 µM (active) | –
10 | O=C(CSc1nnc(-c2ccncc2)o1)Nc1nncs1 | – | 0.64% (inactive)
11 | CCC(Oc1ccccc1F)C(=O)N1CCC(c2nc3ccccc3s2)CC1 (stereo not given) | – | 18.4% (inactive)
12 | CC(=O)c1cnc2nc(SCc3ccccc3)nn2c1C | 12.6 µM (active) | –
13 | COc1cccc(-n2nnc(-c3nc(-c4cccs4)no3)c2N)c1 | 0.634 µM (active) | –
14 | Cc1c(-c2nc(-c3ccc(C(F)(F)F)cc3)no2)n(C)oc1=O | 0.503 µM (active) | –
15 | CCC(=O)n1nc(-c2cccnc2)nc1NCc1ccc(F)cc1 | – | 29.6% (inactive)
16 | Cc1cc(C)cc(NC(=O)CSc2nnc(CNC(=O)c3ccco3)o2)c1 | – | 4.57% (inactive)
17 | CC(C)(C)c1ccc(NC(=O)CSc2nnc(-c3n[nH]c4ccccc34)o2)cc1 | 11.3 µM (active) | –
18 | O=C(CSc1nnc(-c2ccc(Cl)cc2)o1)Nc1ccc(F)cc1 | 3.18 µM (active) | –
19 | Nc1c(-c2nc(-c3ccccc3Cl)no2)nnn1-c1ccccc1F | 0.4 µM (active) | –
20 | COc1ccc(-n2nnc(-c3nc(-c4cccs4)no3)c2N)cc1OC | – | -14.2% (inactive)

Row | SMILES | Potency | activity change, negative = inhibition
21 | Cc1ccc(NC(=O)Cn2nnc(-c3nc(-c4ccc(Cl)cc4)no3)c2N)cc1C | – | -16.2% (inactive)
22 | Cn1c(=O)[nH]c2cc(-c3noc(-c4ccc(F)cc4)n3)ccc21 | 2.52 µM (active) | –
23 | CCc1cccc(-n2nnc(-c3nsc(NC(=O)c4cccs4)n3)c2C)c1 | 7.11 µM (active) | –
24 | Cc1c(-c2nnc(SCC(=O)Nc3ccccc3F)o2)nnn1-c1ccc(F)cc1 | 4 µM (active) | –
25 | Cc1ccccc1OCCn1cnc2c(N)ncnc21 | – | -28.9% (inactive)
26 | COc1ccc(OCC(=O)Nc2cc(-c3nc4ccccc4s3)ccc2C)cc1 | 4.49 µM (active) | –
27 | Clc1ccc(-n2ncc3c(NCc4ccccn4)ncnc32)cc1 | 12.6 µM (active) | –
28 | COc1ccccc1C(=O)n1nc(-c2ccco2)nc1NCc1ccc(Cl)cc1 | 7.98 µM (active) | –
29 | O=C(CSc1nnc(-c2ccccn2)o1)Nc1cccc(Cl)c1 | 1.13 µM (active) | –
30 | COc1cc(-c2nc3cnccn3c2Nc2ccc(C(C)C)cc2)ccc1O | 2.25 µM (active) | –
31 | O=C(COc1ccccc1F)Nc1ccc(-c2nc3ccccc3s2)cc1 | 3.18 µM (active) | –
32 | COc1cccc(NC(=O)CSc2nnc(-c3cccs3)o2)c1 | 5.65 µM (active) | –
33 | COc1ccc(-c2csc(NC(=O)COC(=O)c3ccc(Br)o3)n2)cc1 | 2.25 µM (active) | –
34 | CCc1nonc1NC(=O)c1oc2ccc(C)cc2c1C | 4.49 µM (active) | –
35 | Cc1cc(C)n2c(SCc3ccccc3Cl)nnc2n1 | 14.2 µM (active) | –
36 | Cc1nnc(SCc2nc(N)nc(Nc3ccccc3)n2)s1 | 22.5 µM (active) | –
37 | Cc1cccc(-c2nnc(SCC(=O)Nc3ccc(C)c(C)c3)o2)c1 | 3.18 µM (active) | –
38 | CCc1ccc2oc(C(=O)Nc3nonc3CC)c(C)c2c1 | 3.56 µM (active) | –
39 | CCS(=O)(=O)n1nc(-c2ccccc2)nc1NCc1ccco1 | – | -29.2% (inactive)
40 | Cc1cccc(OCc2nnc(SCC(=O)Nc3ccc(N4CCOCC4)cc3)o2)c1 | – | 10.4% (inactive)
